Drawing on PubChem BioAssay (EPA / NIEHS), this text covers outcome and AC50 for 30 molecules.

Each structure is given as a SMILES string. Results filed as inconclusive are left out. Active and inactive are the calls of the source. Rule for the calls, unless noted: active = hit-call score of the fitted dose curve at least 0.9, where 1 is the maximum; inconclusive = response in the unintended direction; inactive = score below 0.9.

Broadly, the AC50 is the concentration at which the activity in the assay is half-maximal.

One test is described as follows: CEETOX_H295R_MTT_cell_viability: Viability Assessment in the CeeTox HT-H295R MTT Assay (AID 2283718; active = hit-call score of the fitted dose curve at least 0.9, where 1 is the maximum; inactive = score below 0.9;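 for AC50: curve fitted both ways so AC50 may mark viability loss or gain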). In outline: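 MTT reduction (0.5 mg/ml, 4 h at 37 C; absorbance at 570 and 650 nm) gave viability as background-corrected percent change versus controls. H295R cells had 48 h forskolin (10 uM) prestimulation, then 48 h chemical exposure at 0.1% DMSO.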
In the case of `Oc1ccc2c(c1)CCC2`, the result was inactive.
On the same count and under the same terms, to `CCOCOCC` belongs “inactive”; to `OCCC(O)CO` (configuration not stated), “inactive”.
For the molecule `Nc1c(Br)cc([N+](=O)[O-])cc1Br`, the AC50 was 29.7 µM (active).

A short description of the next test: ACEA_AR_agonist_AUC_viability: ACEA Biosciences xCELLigence Real-Time Cell Analysis on Androgen Receptor Agonism for Viability (AID 2283775). The essentials:
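Real-time impedance tracking of 22Rv1 growth, readings every 5 min for 5 h then hourly; area-under-curve viability endpoint at 80 hours, relative to DMSO. Compounds at eight concentrations, 1:4 steps, top 100 uM, n = 2.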
Regarding `CCOC(OCC)OCC`, the result was inactive.
Same read-out and setting: to `COCCOCCC[Si](C)(O[Si](C)(C)C)O[Si](C)(C)C` belongs “inactive”; to `CCCCOC(=O)C(C)O` (configuration not stated), “inactive”.

A short description of the next test: ACEA_ER_AUC_viability: ACEA Biosciences xCELLigence Real-Time Cell Analysis on Estrogen Receptor Agonism for Viability (AID 2283782).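 Note: continuous compound exposure with impedance area under curve over 80 h; hit means loss of impedance signal meaning reduced cell growth or viability.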 In outline: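 T-47D; phenol red-free RPMI1640 + 10% CS-FBS; 8 conc., 1:4 serial, max 100 uM final, ≤0.5% DMSO; n = 2; continuous exposure; impedance monitored to 80 h post-dose; AUC vs DMSO.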
Take `CCc1ccc(C)nc1`: the outcome was inactive.
As for `OCC(F)(F)C(F)(F)C(F)(F)C(F)(F)C(F)(F)C(F)(F)C(F)(F)C(F)(F)CO`, the AC50 was 75 µM (active).
With `C=CC(=O)OCC(F)(F)C(F)(F)C(F)(F)C(F)(F)C(F)(F)C(F)(F)C(F)(F)C(F)F`, the call was inactive.
Consider `c1ccc(C[P+](c2ccccc2)(c2ccccc2)c2ccccc2)cc1`, for which the concentration at half-maximal activity (AC50) was 83.7 µM (active).
The same measure, in the same setting: to `O=C(Cl)c1ccc(Cl)cc1Cl` belongs 78.9 µM (active).
For `CCOC(OCC)OCC`, the call was inactive.
Still for that read-out and setting: to `NCC(F)(F)C(F)(F)C(F)(F)C(F)(F)C(F)(F)C(F)(F)F` belongs “inactive”.
The same measure, in the same setting: in the case of `Oc1ccc2c(c1)CCC2` it was “inactive”; in that of `CC1=CCC(=O)O1`, “inactive”; in that of `FC(F)(F)C(F)(F)C(F)(F)C(F)(F)C(F)(F)C(F)(F)C(F)(F)CCI`, “inactive”.
On the same count and under the same terms, in the case of `NC(=O)C(F)(F)C(F)(F)C(F)(F)C(F)F` it was “inactive”; in that of `CCCC(=O)OCC(COC(=O)CCC)OC(=O)CCC`, “inactive”; in that of `O=S(=O)(O)CCC(F)(F)C(F)(F)C(F)(F)C(F)(F)C(F)(F)C(F)(F)C(F)(F)C(F)(F)F`, “inactive”.
`O=S(=O)(Cl)C(F)(F)C(F)(F)C(F)(F)C(F)(F)C(F)(F)C(F)(F)C(F)(F)C(F)(F)F`: the molecule was classed as inactive.
As for `COCCOCCC[Si](C)(O[Si](C)(C)C)O[Si](C)(C)C`, the concentration at half-maximal activity (AC50) was 79.6 µM (active).
As for `CCOCOCC`, the call was inactive.
On to `NC(=O)C(F)(F)C(F)(F)C(F)(F)F`, for which the molecule was classed as inactive.
In the case of `CCCCCCCCCCCC(=O)Cl`, the AC50 was 79.8 µM (active).
Consider `C#CC(O)CCC` (configuration not stated), for which the call was inactive.
Same read-out and setting: in the case of `O=C=NCc1cccc(CN=C=O)c1` it was “inactive”.
On to `Oc1ccc(C2(c3ccc(O)c(C4CCCCC4)c3)CCCCC2)cc1C1CCCCC1`, for which the concentration at half-maximal activity (AC50) is 38.9 µM (active).
Take `OCCCc1cccnc1`: the result was inactive.
Still for that read-out and setting: in the case of `Nc1cc([N+](=O)[O-])cc(Cl)c1O` it was “inactive”; in that of `OCCC(O)CO` (configuration not stated), “inactive”.
Regarding `O=C(O)CCC(F)(F)C(F)(F)C(F)(F)F`, the molecule was classed as inactive.
On to `C=C(C)CCCC`, for which the result was inactive.
`CCOC(C=C(C)CCC=C(C)C)OCC`: the AC50 is 11.3 µM (active).
For the molecule `CN(C(=O)C(F)(F)C(F)(F)C(F)(F)F)[Si](C)(C)C`, the molecule was called inactive.
The same measure, in the same setting: in the case of `CCCCOC(=O)C(C)O` (configuration not stated) it was “inactive”; in that of `Nc1c(Br)cc([N+](=O)[O-])cc1Br`, “inactive”.
